# Screening results from PubChem BioAssay.
# Only some compounds are listed: those with a hit (about 8% of all), similar ones and a draw of the others.
# Marburg entry inh: qHTS for inhibitors of binding or entry into cells for Marburg Virus. 300,000 compounds, 1.8% hits. Potency, µM (highest dose often 37.8 µM), actives largely listed as inhibitors. AID 540276, 2011. Marburg virus pseudotyped entry inhibition, cell reporter; calls by dose curve; tested in HEK293 cells
# SARS PLpro yeast: qHTS of Yeast-based Assay for SARS-CoV PLP | AID 485353, 2010 | S. cerevisiae expressing SARS-CoV PLpro, growth rescue | Potency, µM (top dose mostly 32.9 µM), actives largely listed as activators | 330,000 compounds, 0.19% hits; calls by dose curve; note: nearly all actives have a fitted effect of over 55% in size
# FMDV antiviral: High Throughput Screening for Foot and Mouth Disease Virus Antivirals; FMDV antiviral cell-based qHTS; Potency, µM (highest dose often 57.9 µM), hits mostly inhibitors; 410,000 compounds, 1.2% hits; AID 1159524, 2015; calls by dose curve; tested in HEK293T cells; note: read-out not given here; nearly all actives have a fitted effect of over 45% in size
# HCV inhibitor: qHTS Assay for Inhibitors of Hepatitis C Virus (HCV); Huh7.5.1 HCVcc-Cre infection, luciferase reporter, 44 h; Potency, µM (titrated, usually from 41.8 µM), hits mostly inhibitors; 340,000 compounds, 3.4% hits; active = well fitted inhibition curve with a large enough effect; inconclusive = small, poorly fitted or top-dose-only effect, or another doubt; inactive = no such curve, though single readings can be large or run the other way
#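 Reporter virus HCVcc-Cre (~0.5 moi) infects cells exposed to compound; seeding density 1,000 cells/well with 4 h settling beforehand. Luminescence, 15 sec read, taken 44 h post-infection following a 15 min RT substrate incubation.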
# LASV entry inh: qHTS for Inhibitors of binding or entry into cells for Lassa Virus | 300,000 compounds, 1.2% hits | Lassa virus pseudotype entry inhibition, cell reporter | Potency, µM (series often up to 37.9 µM), most hits filed as inhibitors; calls by dose curve; tested in HEK293 cells; note: nearly all actives have a fitted effect of over 50% in size
# HCMV antiviral: qHTS Assay for inhibitors of the human cytomegalovirus (HCMV); HFF cells, HCMV-luciferase reporter, 72 h; active compounds read low; activity change, negative = inhibition, % at 57.5 µM; 410,000 compounds, 4.5% hits; in the data active = activity change below about -60%; inconclusive = no clear call, values can overlap the other calls; inactive = above about -39%
#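 Compounds were evaluated in HFFs infected with an HCMV luciferase reporter virus (MOI 1 PFU/cell). Luciferase in lysates collected 72 h post infection served as the replication measure.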
# Numbers stand for hits; 0 = inactive; ? = inconclusive; - = no result given; ! = not confirmed by another sample; [ ] = remark or other dose.
SMILES,Marburg entry inh,SARS PLpro yeast,FMDV antiviral,HCV inhibitor,LASV entry inh,HCMV antiviral
CC(C)c1ccccc1NC(=O)COC(=O)c1cc([N+](=O)[O-])ccc1N1CCOCC1,?,0,?,?,0,0
CCOC(=O)c1cc2c(=O)n3ccccc3nc2n(CC2CCCO2)c1=NC(=O)c1ccc(OC)cc1OC (stereo not drawn),?,-,0,-,0,0
O=C(CSc1cccc2cccnc12)N1CCCC1,?,0,?,0.71µM,?,?
CCCCCn1c(=N)n(CC(O)COc2cccc(C)c2)c2ccccc21 (stereo not drawn),?,-,?,-,?,-105
COc1ccc(N=Cc2c(O)n(-c3cccc(C)n3)c(=O)c3ccccc23)cc1,0,0,?,0,?,0
CC(/C=C/c1ccccc1)=N\NC(=O)c1ccc2c(c1)OCCO2,?,0,0,?,?,0
COc1ccc(C(=O)c2cn(Cc3cccc(C)c3)c3cc4c(cc3c2=O)OCCO4)cc1OC,?,-,0,-,0,0
CCCNC(=O)CSc1nc(-c2cccs2)cc(C(F)(F)F)n1,0,0,0,4µM,0,0
C=C(C)COc1ccc(-c2[nH]ncc2-c2ccc(Br)cc2)c(O)c1,3.26µM,0,0,?,?,-94.3
O=C(O)c1ccc(NC(=O)c2cn(-c3ccccc3)nc2-c2ccc(Br)cc2)cc1,0,0,0,0,0,-63.6!
Cc1cccc(C(=O)NCC(=O)N2CCN(c3ccccn3)CC2)c1,?,0,0,0,0,-104.5
Cc1ccc(SCc2nc(-c3ccc(C(=O)NCc4ccccc4Cl)cc3)oc2C)cc1,-,-,0,-,?,0
O=C(NCCc1nnc2n1CCN(Cc1ccc(F)cc1)CC2)c1ccco1,-,-,0,-,-,-
COC(=O)c1cn(-c2ccccc2)nc1-c1ccccc1,0,0,0,11.2µM,0,0
Cc1cc(NC(=O)CCC(=O)N(Cc2cccs2)C(C(=O)NC2CCCC2)c2cccnc2)no1 (stereo not drawn),0,0,0,0,0,0
O=C(COC(=O)c1cc([N+](=O)[O-])ccc1N1CCOCC1)Nc1ccccc1OC(F)F,0,0,0,?,?,0
Cc1ccc(C)c(NC(=O)CSc2c(C)cnc3c2c(=O)n(C)c(=O)n3C)c1,-,-,0,-,0,0
CCCCC(=O)Nc1ccc(C(=O)OC2CCCCC2)cc1,0,0,0,?,?,-95.9
COC(=O)c1cc(C(=O)c2ccccc2)n2c(=O)/c(=C\N(C)C)sc12,-,0,0,?,-,0
CNC(=O)Oc1ccc2c(c1)[C@]1(C)CCN(C)[C@@H]1N2C,0.28µM!,0,0,0[8.37 µM],0,0
CCc1cccc(-n2c(=O)c3cccnc3n2CC(=O)Nc2ccccc2C(=O)OC)c1,-,-,0,-,0,0
COc1cc2c(c(OC)c1OC)-c1ccc(C(=O)O)cc1[C@@H](NC(C)=O)CC2,-,-,0,-,-,0
CCc1ccc(N2C(=O)c3sc4nnc(-c5ccccc5)c(=O)n4c3C2=O)cc1,0,0,0,0,0,-77
Cc1cc(C)cc(NC(=S)N=Nc2c(O)n(C)c3ccc(S(=O)(=O)N4CCOCC4)cc23)c1,?,0,0,?,0,?
CC(C)(C)OC(=O)[C@H](Cc1ccccc1)NC(=O)c1nc[nH]c1C(=O)NCC(=O)OCc1ccccc1,-,0,0,0,-,-60.8
SMILES,Marburg entry inh,SARS PLpro yeast,FMDV antiviral,HCV inhibitor,LASV entry inh,HCMV antiviral
C(=N\Nc1nc2ccccc2[nH]1)/c1ccccn1,-,0,10µM,0,-,-99.9
CCCCn1c(C)cc2c(c1=O)C1O[C@](c3ccc(OC)cc3)(Cc3cc(OC)c(OC)cc31)O2,-,0[6.58 µM],-,-,-,-
CC(=O)c1ccc(NC(=O)c2cc3c(=O)oc4ccc(C)cc4c3s2)cc1,0,-,0,-,0,-93.0
CCOC(=O)c1cn(-c2ccccc2)nc1-c1ccncc1,0,0,0,10µM,0,0
COc1ccccc1-c1ccc(SCc2ccc([N+](=O)[O-])cc2)nn1,10µM,0,0,?,?,-68
O=C(CCc1ccc(S(=O)(=O)N2CCOCC2)cc1)Nc1nc(COc2ccccc2)cs1,21µM,0,14µM,?,0,-93
CCOC(=O)c1c2c(n(C3CCCCC3)c1CN(C)C)CC(Br)=C(OC)C2,10µM,-,-,-,-,-
Cc1cccc(N2C(=O)N3[C@H](c4ccc(Br)cc4)[C@@H]4C(=O)N(C(C)(C)C)C(=O)[C@@H]4[C@]3(C)C2=O)c1,-,0,0,0,-,0
COc1ccc(NC(=O)c2cccc(N3C(=O)C4C5C=CC(C5)C4C3=O)c2)cc1Cl (stereo not drawn),0,0,?,10µM,0,0
CN(C)CC[C@@H](c1ccccc1)c1ccccn1,0,-,-,-,-,-
